In the library only some 2.4% were active in any assay of this set; here they are far more common.
PREPL inh: human PREPL enzyme inhibition | actives 0.68% (n = 320,000) | AID 2751 | Q4J6C6 | recombinant PREPL, fluorescence polarization activity-based probe | inhibition, % at 5.96 µM; in the data active means inhibition above about 43%;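 further: 0% = enzyme with DMSO and 100% = wells lacking enzyme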
NadD block: inhibitors of Staphylococcus aureus NadD | inhibition, % at 20 µM | purified NadD enzyme, colorimetric absorbance read-out | actives 0.78% (n = 360,000); in the data active means inhibition above about 26%
PP5 primary: blocks human protein phosphatase 5 activity; inhibition, % at 6.7 µM; purified PP5c, OMFP substrate fluorescence; actives 0.18% (n = 320,000);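 active means inhibition above the campaign's mean inhibition across all tested compounds plus 3 SD, cut at about 9.5% in these data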;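 further: 0% = DMSO only and 100% = 100 µM cantharidin control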
Rpn11 block: Rpn11 (human) deubiquitinase inhibition. O00487. human 26S proteasome, Ub4-pepOG fluorescence polarization; 20S core pre-blocked with epoxomicin. inhibition, % at 20 µM. actives 0.59% (n = 360,000);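 active means inhibition at 20 µM, scaled to each plate's controls, above about 33%, limit read from the data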
Target sequence (O00487 whole entry, looked up): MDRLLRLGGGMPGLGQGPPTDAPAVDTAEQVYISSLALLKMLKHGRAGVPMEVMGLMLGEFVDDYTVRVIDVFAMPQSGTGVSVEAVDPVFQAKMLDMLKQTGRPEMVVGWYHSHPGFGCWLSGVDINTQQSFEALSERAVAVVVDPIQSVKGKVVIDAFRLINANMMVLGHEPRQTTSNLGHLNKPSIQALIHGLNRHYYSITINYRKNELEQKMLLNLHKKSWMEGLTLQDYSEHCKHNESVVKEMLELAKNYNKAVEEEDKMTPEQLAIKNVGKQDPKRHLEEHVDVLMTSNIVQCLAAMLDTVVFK
PP1 counter: counter-screen for PP5 inhibitors: inhibitors of human PP1-alpha | P62136 | purified PP1alpha, OMFP fluorescence | inhibition, % at 6.7 µM | actives 0.9% (n = 320,000) | AID 2235;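 active means inhibition above the mean inhibition of all tested compounds plus 3 SD, computed separately for each screening campaign, cut at about 15% in these data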
Target sequence (P62136 whole entry, looked up): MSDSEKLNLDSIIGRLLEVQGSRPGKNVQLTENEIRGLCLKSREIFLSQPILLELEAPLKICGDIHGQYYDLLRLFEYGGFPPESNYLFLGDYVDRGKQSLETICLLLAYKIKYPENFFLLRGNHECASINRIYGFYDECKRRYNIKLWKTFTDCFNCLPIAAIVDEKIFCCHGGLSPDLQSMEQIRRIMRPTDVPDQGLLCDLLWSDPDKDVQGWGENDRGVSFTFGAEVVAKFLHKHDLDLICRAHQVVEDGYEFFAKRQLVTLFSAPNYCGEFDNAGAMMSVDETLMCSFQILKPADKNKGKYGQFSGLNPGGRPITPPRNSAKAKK
PP1 inh confirm: confirmation of human PP1 phosphatase inhibitors; shares compounds with PP1 counter; purified PP1alpha, OMFP substrate fluorescence; inhibition, % at 6.7 µM; actives 52% (n = 1,900); AID 2358;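 active means mean PP1 inhibition above a set limit taken from the earlier primary screen, cut at about 15% in these data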
PP5 counter: inhibits human PP5 phosphatase in PP1 counter-screen; shares compounds with PP1 counter; purified PP5c, OMFP fluorescence; inhibition, % at 6.7 µM; actives 4% (n = 1,900);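 active means mean PP5 inhibition over triplicate wells above about 9.5% taken from the earlier PP1 screen, limit read from the data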
* hit, by the source's call; x = no result shown; ! = repeats disagree.

SMILES | PREPL inh | NadD block | PP5 primary | Rpn11 block | PP1 counter | PP1 inh confirm | PP5 counter
O=C(Nc1cccc(NC(=O)c2ccc(Br)o2)n1)c1ccc(Br)o1 | -1 | -2 | 5 | 31 | 35* | 31* | -4
COC(=O)[C@]1(C)N[C@H](CN(C)C(=O)Nc2ccc(C)cc2)[C@@H]2C(=O)N(C)C(=O)[C@@H]21 | 12 | -5 | x | 0 | x | x | x
O=C(NCc1cccs1)c1csc(COCCO)n1 | x | -9 | x | 0 | x | x | x
O=C(CC(NC(=O)c1ccccc1Cl)c1ccccc1)NCCc1ccc(Cl)cc1 (centres undefined) | -7 | -6 | -2 | -1 | 19* | 6 | -1
COc1ccccc1N=Nc1ccc(O)c2ncccc12 | 13 | 31* | 7 | 34 | 19* | 16* | 5
CCC(=O)Nc1cccc(C2=NOC3(C2)C[C@@H](C(N)=O)N(C(=O)COc2ccc(Cl)cc2)C3)c1 (some centres undefined) | -9 | 3 | 0 | -6 | 1 | x | x
COc1cc([N+](=O)[O-])ccc1-c1ccc(/C=N\n2cnnc2)o1 | x | 1 | x | x | x | x | x
NC(=O)CC(NC(=O)Cc1cccc2ccccc12)c1ccc(NCCOc2ccccc2)c([N+](=O)[O-])c1 (centres undefined) | -17 | 16 | -3 | 22 | 23* | 27* | -4
O=C(O)c1ccc(Cl)c(NC(=S)NC(=O)c2ccccc2[N+](=O)[O-])c1 | -2 | -3 | -3 | -1 | 18* | -3 | -3
CNc1ccc2ncc(-c3ccccc3C(C)=O)n2n1 | x | -4 | x | 4 | x | x | x
CC(C)CC(=O)Nc1ccc(C(=O)Cn2nc(C(=O)O)c3ccccc3c2=O)cc1 | 1 | 4 | 2 | 5 | 20* | 23* | 0
O=C1/C(=C/c2ccccc2Cl)SC(=S)N1CCCC(=O)N(CCO)c1ccccc1 | 27 | -5 | 1 | -14 | 18* | 15 | 5
CC(C(=O)Nc1ccc(C(N)=O)cc1)N1C(=O)c2ccccc2S1(=O)=O (centres undefined) | -11 | -7 | 0 | -10 | -2 | x | x
Cc1ccc(S(=O)(=O)N(CC(=O)N=Nc2c(O)[nH]c3ccccc23)c2ccc(C)c(C)c2)cc1 | -10 | 32* | 4 | 2 | 19* | 19* | 1
CC(=O)Nc1ccc(Nc2nc(-c3cc4ccccc4oc3=O)cs2)cc1 | x | 9 | x | 23 | x | x | x
CCOC(=O)c1sc(N2C(=O)C(O)=C(C(=O)c3ccc(C)o3)C2c2ccc(OC)c(OC)c2)nc1C (centres undefined) | 16 | 5 | 2 | 30 | 37* | 35* | 5
CC(C)(C)c1ccc(C(=O)Nc2ncn[nH]2)cc1 | -18 | 2 | 0 | -4 | 26* | 6 | -6
Cc1ccc(/C(O)=C2/C(=O)C(=O)N(c3ccccn3)C2c2cccc([N+](=O)[O-])c2)cc1 (centres undefined) | -6 | 7 | 0 | 4 | 18* | 9 | -5
COc1ccc(CNC(=O)c2cn(Cc3ccccc3OC)c(=O)s2)cc1 | x | -1 | x | 2 | x | x | x
COC(=O)c1ccc(N)cc1O | 2 | -2 | -1 | 0 | 1 | x | x
CCOC(=O)N1CCN(S(=O)(=O)c2ccc(C(=O)Nc3nnc(CSC)o3)cc2)CC1 | -5 | 8 | -4 | 0 | 18* | 6 | 1
CCCCOC(=O)c1ccc(NC(=O)c2ccccc2OC)cc1 | -4 | -9 | 7 | 5 | 64* | 1 | 2
CCCCn1c(N)c(N(CCC(C)C)C(=O)C2CC(=O)N(CCc3ccc(OC)c(OC)c3)C2)c(=O)[nH]c1=O (centres undefined) | 9 | -2 | 0 | 2 | -2 | x | x
CCN(Cc1ccccc1)c1ccc(/C=N/N=C(N)N)cc1 | 39 | -3 | 2 | -6 | 18* | 3 | -1
O=C(NOCc1cscn1)Nc1ccccc1 | x | 5 | x | 6 | x | x | x
SMILES | PREPL inh | NadD block | PP5 primary | Rpn11 block | PP1 counter | PP1 inh confirm | PP5 counter
CCCCC(Sc1nc(N)c(NC(=O)c2ccco2)c(=O)[nH]1)C(=O)O (centres undefined) | -4 | -2 | 4 | -3 | 2 | x | x
CC(=O)Nc1ccc(C(=O)N2CCOCC2c2cc(C(=O)NCc3ccccc3)no2)cc1 (centres undefined) | x | -5 | x | -6 | x | x | x
Cc1cc(C2=NNC(=NC3CCCCC3)SC2)c(C)n1-c1c(C)n(C)n(-c2ccccc2)c1=O | 4 | 15 | 2 | 18 | 19* | 0 | -3
CCCCCCCCCCOC(=O)Cn1c(COc2ccccc2OC)[n+](C)c2ccccc21 | -50 | 12 | 1 | 21 | 34* | 1 | 2
Cc1cc(NC(=O)CCCSc2nc(-c3ccco3)cc(C(F)(F)F)n2)no1 | 13 | 2 | 2 | -3 | 1 | x | x
COC(=O)c1ccc(CNC(=O)Cn2nnnc2CN(C)C(C)C)cc1 | -2 | -7 | 4 | 0 | -3 | x | x
N#CCC(=O)N/N=C/c1ccc(Cl)cc1 | -11 | -5 | -1 | 11 | -3 | x | x
O=C(/C=C/c1ccco1)Nc1ccc(C(=O)N2CCOCC2)cc1 | 9 | 0 | 1 | 2 | 2 | x | x
Cc1cc2c(C)nc(N/N=C/c3ccc([N+](=O)[O-])cc3)nc2o1 | -3 | -6 | 2 | 26 | 18* | 33* | -3
COCc1ccc(-c2ccc3c(c2)c(C#Cc2ccsc2)c(-c2cc(OC)cc(OC)c2)n3C)cc1 | 14 | 2 | 2 | 7 | 9 | x | x
Cc1cc(C(=O)COC(=O)c2ccc[nH]c2=O)c(C)n1-c1ccc(Br)cc1 | 0 | 9 | 3 | -7 | 18* | 8 | -6
COc1ccc(C2=CSC3=C(C(=O)c4cccc(S(=O)(=O)N(C)C)c4)CCN23)cc1 | 22 | 14 | -1 | 19 | 13 | x | x
O=c1cc(-c2ccc(C3CCCCC3)cc2)[nH][nH]1 | 5 | 6 | 3 | 7 | 18* | -2 | -4
Cc1cccc(Nc2nc(-c3ccccn3)cs2)n1 | 29 | 3 | 9 | -1 | 64* | 53* | 2
Cc1cn(C2CCCCO2)c(=O)[nH]c1=O (centres undefined) | x | 1 | x | -1 | x | x | x
COc1ccc(NC(=O)C2CC(=O)N/C(=N/N=C/c3ccccc3)S2)cc1 (centres undefined) | 6 | -4 | -1 | -3 | -6 | x | x
Oc1c(C(Nc2nc3ccccc3s2)c2ccco2)ccc2cccnc12 (centres undefined) | -22 | 35* | 3 | 30 | 29* | 19* | -5

Screening data from PubChem BioAssay.
